Screening results from PubChem.
In the library only some 7.9% were active in any assay of this set; here they are far more common.
KB-3-1 cytotox: KB-3-1 parental cell cytotoxicity; KB-3-1 viability, CellTiter-Glo ATP luminescence, 72 h; Potency, µM (top dose mostly 46.1 µM), usual class: cytotoxic; hit rate 1.4% among 400,000; AID 1347075; note: % is set by controls: 0 for no effect and ±100 for the full control effect; nearly all actives have a fitted effect of over 60% in size
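Luminescent ATP read-out (CellTiter-Glo) measures survival of drug-naive KB-3-1 cells after 72 h compound exposure at 37 °C. Titration series was screened from lowest to highest concentration, with DMSO vehicle plates as background controls.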
MCF10A rerep: induces DNA re-replication in MCF 10a normal breast cells; MCF 10A DNA re-replication, Hoechst nuclear intensity, 48 h; Potency, µM (doses to about 46.1 µM), inactives show at the highest dose activity, positive = re-replication, hits mostly activators; hit rate 2.9% among 350,000; AID 624296; note: % of control where 0% means no effect; nearly all actives have a fitted effect of over 50% in size
SW480 rerep: DNA re-replication induction in SW480 cells | SW480 DNA re-replication, Hoechst DNA content imaging, 48 h | Potency, µM (series often up to 46.1 µM), without a hit: at the highest dose re-replication activation, most hits filed as activators | hit rate 1.8% among 340,000 | AID 624297; note: % of control where 0% means no effect; nearly all actives have a fitted effect of over 55% in size
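DNA re-replication was detected as more nuclei of elevated Hoechst intensity after 48 hr exposure to compound (23 nL pinned per well of 250 cells).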
HT1080 IDH1KD tx: HT-1080 IDH1 knockdown cell toxicity (counter line); HT-1080 IDH1 knockdown viability, ATP luminescence, 48 h; Potency, µM (doses to about 46.1 µM), for the others: at the top dose activity, negative = toxicity, usual class: cytotoxic; hit rate 2% among 360,000; AID 686971;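 note: 0% = DMSO wells and -100% = cell-free medium wells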
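Using the IDH1-knockdown HT-1080 line run in the same batch and compound series as the NT line, viability after 48 h at 37 °C was determined by CellTiter-Glo luminescence and expressed as % activity.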
HT1080NT lethal: kills 2HG-producing HT-1080-NT fibrosarcoma cells; HT-1080-NT fibrosarcoma viability, CellTiter-Glo ATP luminescence, 48 h; Potency, µM (titrated, usually from 46.1 µM), inactives show at the highest dose activity, negative = less viability, hits mostly cytotoxic; hit rate 1.6% among 360,000;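 note: NT is the 2HG producing partner of a matched IDH1 knockdown line; 0% = DMSO-treated cells and -100% = media-only wells without cells; nearly all actives have a fitted effect of over 55% in size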
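Read-out is CellTiter-Glo luminescence after 10 minutes at room temperature, following 48 hours' compound treatment of HT-1080-NT cells (750 cells/well, RPMI, 5% FBS, 37 degrees C).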
KB-V1 cytotox: kills drug-selected multidrug resistant KB-V1 cells. KB-V1 MDR cells viability, CellTiter-Glo, 72 h. AID 1347076. Potency, µM (doses to about 46.1 µM), hits mostly cytotoxic. hit rate 3.4% among 400,000; note: % is set by controls: 0 for no effect and ±100 for the full control effect; nearly all actives have a fitted effect of over 60% in size
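Cytotoxicity toward P-gp-expressing KB-V1 cells was determined as loss of CellTiter-Glo luminescence after 72 h at 37 degrees C. Compounds were tested in quantitative HTS format across a concentration range, with curves fitted to normalized data.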
* = called active by the depositor; i = inactive; ? = inconclusive; · = no result given; [ ] = another dose, or the depositor's remark. Calls come from the whole dose curve; as a rule, active = well fitted curve in the direction sought with a large enough effect; inconclusive = small, poorly fitted or top-dose-only effect, or another doubt; inactive = no such curve, though single readings can be large; an effect the other way counts as inactive or inconclusive. Potency is the fitted concentration of half-maximal effect.

SMILES | KB-3-1 cytotox | MCF10A rerep | SW480 rerep | HT1080 IDH1KD tx | HT1080NT lethal | KB-V1 cytotox
Cc1cccc(/C=N/NC(=O)c2cc(-c3cccnc3)nc3ccccc23)c1 | i | 4.5% | -4.7% | 19.6% | 10.1% | i
Cc1nc2ccccc2c(=O)n1/N=C/c1c(O)ccc2oc3c(c12)CCCC3 | ? | 1.2% | 17.2% | -13.6% | -0.1% | 18.4µM*
CC1CCCN(c2nc3ccccc3nc2C(C#N)S(=O)(=O)c2cccs2)C1 (stereo unspecified) | i | ? | 1.1% | ? | 2.9% | ?
CC(=O)C(N=Nc1ccccc1)(Sc1nnc(-c2ccccc2)n1-c1ccccc1)C(C)=O | ? | 8.4% | ? | -29.7% | -27.6% | 11.6µM*
O=c1[nH]cc(S(=O)(=O)N2CCN(c3ccc(F)cc3)CC2)c(=O)[nH]1 | i | · | · | -2.2% | 0.3% | ?
Cc1cc(C)n(CC(=O)Nc2ccc3c(c2)OCO3)c(=O)c1C#N | i | -2.1% | -4.4% | 17.7% | 10.4% | i
CCOC(=O)C1=NN(c2ccccc2)C2=NC(C)=C(C(=O)OC)C(c3ccc(C)cc3)N12 (stereo unspecified) | i | 1.9% | 0.0% | -3.4% | -3.8% | 14.6µM*
CCOc1ccc(-n2c(C)nnc2SCC(=O)N(CC)CC)cc1 | i | 13.9% | -7.7% | 9.4% | 10.8% | 16.4µM*
COc1ccc(NC(=S)NCCC2=CCCCC2)cc1OC | i | -0.2% | 3.7% | 8.0% | 8.9% | i
CCc1nnc(NC(=O)c2nc(Cl)ccc2Cl)s1 | i | 2.5% | -19.3% | 27.6% | 29.2% | ?
O=C(Cc1c[nH]c2ccccc12)NCc1ccc(Cl)cc1 | i | ? | 1.9% | 2.0% | 0.2% | i
O=C1c2ccc(Cl)cc2S(=O)(=O)c2cccc(C(=O)N3CCN(c4ccc(Cl)cn4)CC3)c21 | i | ? | ? | ? | ? | i
COC(=O)C(C)Sc1nc2c([nH]c3ccccc32)c(=O)n1-c1ccc(OC)cc1 (stereo unspecified) | i | · | · | · | · | i
O=C(O)c1ccc(/C=C2\SC(=S)N(Nc3ccccc3)C2=O)cc1 | i | 4.9% | -11.2% | 4.61µM* | ? | i
Cc1cc(C2=NNC(=Nc3ccccc3)SC2)c(C)n1C | i | 4.4% | 11.2% | -1.7% | 6.6% | i
COc1ccc(C(=O)CCN2CCN(c3ccccc3F)CC2)cc1 | i | 5.8µM* | ? | ? | ? | i
CC(=O)OCn1ncc(N2CCOCC2)c(Br)c1=O | i | -0.3% | 1.9% | 18.0% | 15.3% | i
O=C1c2ccccc2C(=O)N1CCc1c[nH]c2ccccc12 | i | 23.8% | -81.4% | -3.2% | -1.4% | ?
COc1ccc(NC(=O)/C(Cl)=C(/Cl)S(=O)(=O)Cc2ccccc2)cn1 | ? | ? | ? | 5.17µM* | 5.8µM* | ?
CC(=O)c1cccc(NC(=O)COC(=O)c2ccc3c(c2)OCO3)c1 | i | -0.4% | ? | 4.7% | -9.3%[9.24 µM] | i
CN(C)CCNc1ncnc2c1sc1nc(-c3ccccc3)c3c(c12)CCCC3 | i | ? | 3.9% | 18.4µM* | 10.3µM* | ?
CCc1nnc(NC(=O)CN2CCN(Cc3ccc(C)cc3)CC2)s1 | i | 0.92µM* | ? | 0.1% | 0.0% | i
O=C(NCc1ccccc1F)C1CCCN(C(=O)NC2CCCCC2)C1 (stereo unspecified) | i | 12.2% | -1.6% | 3.3% | -10.6% | 20.6µM*
CNc1cc(-c2cccc(C(=O)N3CCOCC3)c2)ncn1 | i | · | · | 19.4% | 23.9% | i
COc1ccccc1NC(=O)C1=C(C)NC(SCC(=O)c2ccccc2)=C(C#N)C1c1ccco1 (stereo unspecified) | i | ? | ? | ? | ? | i
SMILES | KB-3-1 cytotox | MCF10A rerep | SW480 rerep | HT1080 IDH1KD tx | HT1080NT lethal | KB-V1 cytotox
Cc1ccc2cccc(Oc3ccc([N+](=O)[O-])cc3[N+](=O)[O-])c2n1 | i | 5.8% | -1.9% | 0.3% | -0.1% | ?
Cc1ccc(C(=O)NCc2ccc(Cl)cc2)cc1S(=O)(=O)N1CCCCC1 | ? | 0.9% | 2.7% | -3.9% | -4.3% | 18.4µM*
Cc1cccc(C)c1NC(=O)C1(C)CSCC(=O)N1CCC(C)C (stereo unspecified) | i | · | · | 13.5% | 19.4% | ?
CC(C)CC(c1nnnn1CC1CCCO1)N1CCN(C2CCCC2)CC1 (stereo unspecified) | i | 1.0% | -1.1% | 11.1% | 8.0% | i
COCCn1c(SCc2nc(N)nc(Nc3ccccc3C)n2)nc2ccccc2c1=O | i | 23.1% | 1.9% | 4.3% | -18.5% | 8.2µM*
CC(C)N1CCCC(C)(C(=O)Nc2nc3ccccc3[nH]2)C1 (stereo unspecified) | i | · | · | -0.6% | ? | i
CC1(C(=O)Nc2ccc(Cl)cc2)Cc2c(-c3cccc(C(N)=O)c3)ccnc2O1 (stereo unspecified) | ? | · | · | 4.61µM* | ? | ?
Cc1nn(CC(=O)N(C)C2CCS(=O)(=O)C2)c(C)c1S(=O)(=O)N(C)C (stereo unspecified) | i | 3.1% | ? | 6.6% | 7.0% | i
Cc1ccc(CNn2cnnc2SCc2ccc(F)cc2)cc1 | ? | 4.1% | 5.8% | ? | -27.2% | 14.6µM*
CCOC(=O)c1cnc(-n2nc(C)cc2C)nc1NC | i | 1.1% | ? | ? | 7.08µM* | ?
CC(C)C[C@@H]1CN(CCCC[C@H]2CNC(=O)C(=O)N2CCC2CCCCC2)C(=O)C(=O)N1CCc1ccc(O)cc1 | i | · | · | 1.6% | 2.6% | i
CCCS(=O)(=O)c1nc(S(=O)(=O)c2ccc(C)cc2)c(NCC(C)C)s1 | i | · | · | · | · | i
Cc1cc(C(=O)NC2CCCc3c2cnn3-c2cccc(C)c2C)no1 (stereo unspecified) | 1.84µM* | 24.1% | -0.1% | ? | -25.2% | ?
CCOc1ccccc1NC(=O)CSc1nc2ccccc2nc1N1CCCC1 | i | 14.6µM* | ? | -1.7% | -2.6% | i
COCCCN1C(=O)C(CC(=O)NCCCN(C)C)CC(C(=O)N2CCOCC2)=C1C (stereo unspecified) | i | · | · | 7.0% | ? | i
Cc1ccccc1CNC(=O)c1c(C)oc2c1C1=NCCN1C=N2 | i | · | · | · | · | i
O=C(O)c1cc(N/N=C/c2cccc3ccccc23)ccc1Cl | i | 23.1µM* | -1.4% | 0.5% | -6.4% | i
CCn1cnc2c(cnn2-c2ccccc2)c1=O | ? | 8.0% | 3.8% | 0.0% | -3.3% | 10.3µM*
CCCCN(C)CCCNC(=O)c1ccc2nc(N3CCCCC3)sc2c1 | i | · | · | · | · | i
COc1cccc(-c2ccc3ncnc(NCc4ccc5c(c4)OCO5)c3c2)c1 | i | 16.4µM* | -30.6%[9.22 µM] | · | · | i
